Test results taken from PubChem BioAssay AID1159580 (chemical genetic matrix, 2015).
Where “and” joins values, the source holds several entries; their conditions need not be identical. Identical values can stand only once. About 2,000 (36%) of roughly 5,500 compounds were called active. Another 18% or so got no clear call; they are omitted. No stated cut-off is given here; in the data, active means normalized growth mostly below about 0.91 (no sharp cut-off); inconclusive means no clear call, values can overlap the other calls; inactive means mostly above about 0.92. This is one part of the list.

Assay: chemical genetic growth profiling, strain panel (AID 1159580);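 further: tested at 20 µM; growth read once vehicle control cultures reached saturation at 30 °C; 1 = growth at the plate median or of vehicle wells; lower values mean less growth of the strain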
Settings: S. cerevisiae deletion strains, growth OD

Measured: normalized growth

COc1ccc2c(C)cc(=O)oc2c1
inactive: locus YAL013W, strain DEP1, active compounds read low 1.02 | locus YAL021C, strain ccr4, active compounds read low 0.979 | locus YAL026C, strain drs2, active compounds read low 0.989 | locus YAL030W, strain snc1, active compounds read low 1.02 | locus YBL061C, strain skt5, active compounds read low 0.993 | locus YBR009C, strain hhf1, active compounds read low 1.01 | locus YBR021W, strain FUR4, active compounds read low 0.976 | locus YBR023C, strain chs3, active compounds read low 0.989 | locus YBR171W, strain sec66, active compounds read low 0.985 | locus YBR229C, strain ROT2, active compounds read low 1.01 | locus YBR231C, strain swc5, active compounds read low 0.987 | locus YBR279W, strain paf1, active compounds read low 0.995 | locus YCL011C, strain gbp2, active compounds read low 0.999 | locus YCL016C, strain dcc1, active compounds read low 0.997 | locus YCL029C, strain bik1, active compounds read low 1.03 | locus YCL061C, strain MRC1, active compounds read low 0.995 | locus YCL069W, strain vba3, active compounds read low 0.964 | locus YCR088W, strain abp1, active compounds read low 0.979 | locus YDL005C, strain med2, active compounds read low 0.974 | locus YDL035C, strain GPR1, active compounds read low 1.02 | locus YDL040C, strain nat1, active compounds read low 0.99 | locus YDL074C, strain BRE1, active compounds read low 0.995 | locus YDL101C, strain DUN1, active compounds read low 1.02 | locus YDL134C, strain PPH21, active compounds read low 0.992 | locus YDL185W, strain tfp1, active compounds read low 1.04 | locus YDL192W, strain arf1, active compounds read low 1.02 | locus YDR001C, strain nth1, active compounds read low 0.981 | locus YDR069C, strain doa4, active compounds read low 1 | locus YDR101C, strain arx1, active compounds read low 1.01 | locus YDR137W, strain rgp1, active compounds read low 0.979 | locus YDR159W, strain sac3, active compounds read low 0.995 | locus YDR162C, strain NBP2, active compounds read low 1.03 | locus YDR195W, strain ref2 1.04 | locus YDR297W, strain sur2, active compounds read low 1.01 | locus YDR318W, strain mcm21, active compounds read low 1.02 | locus YDR334W, strain swr1, active compounds read low 0.956 | locus YDR335W, strain msn5, active compounds read low 0.981 | locus YDR388W, active compounds read low 1.01 | locus YDR392W, strain spt3, active compounds read low 0.978 | locus YDR502C, strain sam2, active compounds read low 1.03 | locus YEL003W, strain gim4, active compounds read low 0.982 | locus YEL037C, strain rad23, active compounds read low 0.973 | locus YEL061C, strain CIN8 (second series), active compounds read low 0.975 | locus YER015W, strain faa2, active compounds read low 1 | locus YER016W, strain bim1, active compounds read low 0.998 | locus YER110C, active compounds read low 1.02 | locus YER111C, strain swi4, active compounds read low 0.992 | locus YER155C, strain BEM2 (second series), active compounds read low 0.976 | locus YER155C, strain BEM2, active compounds read low 1.01 | locus YER167W, strain BCK2, active compounds read low 1 | locus YFR010W, strain ubp6, active compounds read low 0.966 | locus YGL078C, strain dbp3, active compounds read low 1.03 | locus YGL086W, strain mad1, active compounds read low 1 | locus YGL167C, strain pmr1, active compounds read low 0.983 | locus YGL173C, strain kem1, active compounds read low 0.983 | locus YGL227W, strain vid30, active compounds read low 0.993 | locus YGL240W, strain doc1, active compounds read low 0.99 | locus YGL248W, strain PDE1, active compounds read low 1.02 | locus YGL253W, strain hxk2, active compounds read low 0.994 | locus YGR078C, strain PAC10, active compounds read low 1.01 | locus YGR135W, strain pre9, active compounds read low 1.01 | locus YGR252W, strain gcn5, active compounds read low 0.981 | locus YHR013C, strain ard1, active compounds read low 0.956 | locus YHR027C, strain rpn1, active compounds read low 1 | locus YHR030C, strain SLT2, active compounds read low 1 and 0.963 | locus YHR079C, strain IRE1 (second series), active compounds read low 1.02 | locus YHR079C, strain IRE1, active compounds read low 0.98 | locus YHR094C, strain hxt1, active compounds read low 1.03 | locus YHR129C, strain ARP1, active compounds read low 1.01 | locus YHR142W, strain chs7, active compounds read low 0.97 | locus YHR200W, strain rpn10, active compounds read low 1.01 | locus YIL066C, strain RNR3, active compounds read low 1.01 | locus YIL073C, strain SPO22, active compounds read low 1.06 | locus YIL125W, strain kgd1, active compounds read low 1.04 | locus YIR030C, strain dcg1, active compounds read low 1.03 | locus YJL092W, strain hpr5, active compounds read low 0.999 | locus YJL095W, strain BCK1 (second series), active compounds read low 0.99 | locus YJL095W, strain BCK1, active compounds read low 1.02 and 0.987 | locus YJL115W, strain asf1, active compounds read low 0.976 | locus YJL129C, strain trk1, active compounds read low 1.01 | locus YJL134W, strain LCB3, active compounds read low 1 | locus YJL154C, strain vps35, active compounds read low 0.97 | locus YJL164C, strain tpk1, active compounds read low 0.983 | locus YJL166W, strain qcr8, active compounds read low 0.968 | locus YJL168C, strain set2, active compounds read low 1.03
